# FMDV inh = foot and mouth disease virus antiviral activity; Potency, µM (titrated, usually from 57.9 µM), for inactives: top-dose activity change, negative = inhibition, usual class: inhibitors; actives 1.2% (n = 410,000); AID 1159524; FMDV antiviral cell-based qHTS; calls by dose curve; tested in HEK293T cells; also: read-out not given here; potency is read from the fitted curve at half-maximal effect; % is scaled to controls: 0 for no effect and ±100 for the full control effect; nearly all actives have a fitted effect of over 45% in size
# Shiga inhibitor = inhibitors of Shiga toxin in Vero cells | Vero cells, Shiga toxin protein synthesis inhibition reporter | inhibition, % at 38.7 µM | actives 9.2% (n = 290,000); in the data active = inhibition mostly above about 28%, no sharp cut-off; inactive = mostly below about 43%; also: 0% is about no effect
# Cycloheximide cs = counter-screen hit for Shiga toxin inhibitors, cycloheximide. cell reporter, cycloheximide protein synthesis inhibition counterscreen. max response, %. actives 12% (n = 300,000). AID 2314; in the data active = max response mostly above about 13%, no sharp cut-off; inactive = mostly below about 14%; also: read at 38.3 µM for the half of the compounds with a filed dose; 0% is about no effect
# Sm TGR block = inhibitors of Schistosoma mansoni thioredoxin glutathione reductase. actives 3% (n = 360,000). Potency, µM (titrated, usually from 114 µM), without a hit: at the highest dose activity change, negative = inhibition, hits mostly inhibitors. AID 485364. Q962Y6. purified TGR, DTNB reduction, TNB absorbance 405 nm; active = well fitted inhibition curve with a large enough effect; inconclusive = small, poorly fitted or top-dose-only effect; inactive = no such curve, though single readings can be large or run the other way; also: potency is read from the fitted curve at half-maximal effect; % is scaled to controls: 0 for no effect and ±100 for the full control effect; nearly all actives have a fitted effect of over 60% in size
#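 Kinetic colorimetric format: TGR-catalysed, NADPH-driven DTNB reduction monitored via TNB absorbance. Enzyme dispensed at 20 nM; compound exposure 15 min at room temperature before reaction start.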
# Starred values were filed as active, the others as inactive; i = inactive; u = inconclusive; x = no result shown; + = active, no number; [ ] = remark or other dose. Compounds with a hit are over-represented: about 12% of the library has one in this group of screens.
SMILES,FMDV inh,Shiga inhibitor,Cycloheximide cs,Sm TGR block
Cc1ccc(CN(c2ccc(C(=O)Nc3ccc4c(c3)OCO4)cc2)S(C)(=O)=O)cc1,-7%,17,12,0%
CC(Oc1ccc(Cl)cc1)C(=O)Nc1nccs1 (stereo not given),10%,56*,17*,3%
O=C(c1ccc2c(c1)N(Cc1ccccc1)C(=O)c1ccccc1S2=O)N1CCC(Cc2ccccc2)CC1 (stereo not given),u,x,x,4%
COC(=O)CSc1nc(-c2ccccc2)cc(-c2ccco2)c1C#N,-5%,83*,41*,32µM*
COc1cc(C(=O)Nc2ccc(-c3cc(C(F)(F)F)nn3-c3ccccc3)cc2)cc(OC)c1OC,-24%,x,x,-3%
Cc1ccccc1OCC(=O)NNC(=O)C1CCN(c2ncnc3sc(C)c(C)c23)CC1,u,x,x,10%
O=C(COC(=O)c1ccccc1[N+](=O)[O-])c1ccc(C2CCCCC2)cc1,11µM*,71*,60*,9%
COc1ccc(-n2nc(C(=O)NCCc3ccc(Cl)cc3)c3c4ccccc4n(C)c3c2=O)cc1,-26%,x,x,9%
CN(C)c1ncc(C(=O)NCc2ccccc2Cl)cn1,-7%,x,x,-2%
CC(=O)c1cccc(NC(=O)c2nc(-c3ccccc3)n(-c3cccc(Cl)c3)n2)c1,-28%,x,x,-3%
C[n+]1ccc(/C=C/c2ccccc2O)c2ccccc21,-14%,-6,-2,-13%
Brc1ccc(-c2nnc(SCCC3OCCCO3)o2)cc1,28%,59*,42*,8%
CCOc1ccc(NC(=S)N2CCC(c3ccc(C)cc3)C2)cc1 (stereo not given),-7%,-8,-2,17%
CCOC(=O)c1c(C)oc2nc(C)nc(NCc3cccc(OC)c3)c12,-20%,x,x,-1%
COC(=O)c1ccccc1NC(=O)CCCS(=O)(=O)c1nc(-c2ccccc2OC)cc(C(F)(F)F)n1,-15%,x,x,-17%
Cc1ccc(NC(=O)NCc2cccnc2)cc1,31%,22,19*,1%
Cc1ccc2nc(-c3ccc(NS(=O)(=O)c4c(C)n(C)c(=O)n(C)c4=O)cc3)sc2c1,30%,121*,67*,9%
CCN(CC)c1ccc(/C=C(/C#N)C(=O)NCc2ccccc2)o1,73%,102*,50*,35µM*
Cc1c(Cl)cnc(NC(=O)CSc2n[nH]c(N)n2)c1Cl,-1%,x,x,-5%
COc1ccc(C)cc1NC(=O)CSCc1ccccc1C,-27%,x,3,3%
Cc1cccc(/C(N)=N/OC(=O)CCC2CCCCC2)c1,63%,29,18,-12%
CCOc1ccc(NC(=O)N2CCN(S(=O)(=O)c3ccc4c(ccn4C)c3)CC2)cc1,-9%,x,x,-7%
CCOc1ccccc1NC(=O)CSC1=Nc2ccccc2C2=NC(CC(=O)NCc3ccc4c(c3)OCO4)C(=O)N12 (stereo not given),-18%,x,x,1%
CC(=O)c1sc(N/N=C\c2cccc(Br)c2)nc1C,-11%,85*,67*,-1%
COc1ccc2c(Sc3ccccc3)c(C(=O)NCc3ccc(OC(C)C)cc3)[nH]c2c1,0%,x,x,5%
SMILES,FMDV inh,Shiga inhibitor,Cycloheximide cs,Sm TGR block
CN(C)C(=O)c1ccc(SC(=S)NCc2ccccc2)cc1,35µM*,x,x,x
CC(C)C(=O)Nc1ccc(-c2nc3ncccc3o2)cc1,-7%,41*,29*,7%
O=C1C(c2ccc(C(F)(F)F)cc2)=C(Nc2ccc(Cl)cc2)c2ccccc21,-25%,x,x,4%
COc1ccc(NC(=S)Nc2ccc3nsnc3c2)cc1,28%,61,41*,40µM*
COc1ccc(-c2cc(OC)c3ccccc3n2)cc1,24%,+,14,0%
COCc1cc(=O)n2[nH]c(-c3ccsc3-n3c(C)ccc3C)cc2n1,-14%,-7,-2,u
COc1ccccc1Cc1nc2ccccc2nc1SCC(=O)Nc1cc(Cl)ccc1OC,-3%,x,x,0%
O=C(c1ccco1)N(Cc1ccccc1)Cc1ccccn1,3%,-4,1,x
c1ccc2c(Nc3nnc(-c4ccncc4)s3)cccc2c1,x,34*,48*,1%
COC(=O)c1ccccc1NC(=O)C1CCCC1,-9%,-28,6,-4%
O=C(CNC(=O)c1ccc(Cl)cc1)OCc1nc2ccccc2s1,57%,20,7,8%
COc1ccc(C2CC(c3ccc4ccccc4c3)=NN2C(=O)CNC2CCCCC2)cc1 (stereo not given),u,16,3,11%
CCOC(=O)c1ccc2nc(C)c(C)nc2c1,12%,61*,17,3%
Cc1cccc(NC(=O)Nc2ccccc2)n1,28%,43*,23*,1%
CCOC(=O)c1ccc(-n2c(CCC(=O)O)ccc2-c2ccc(F)cc2)cc1,-10%,20,-1,22µM*
CC1Cc2ccccc2N1C(=S)Nc1ccc(S(N)(=O)=O)cc1 (stereo not given),-10%,14,-1,-34%
Cc1cccc(NCc2nc3ccccc3n2Cc2ccccc2)c1,-15%,15,12,-29%
COc1cc([N+](=O)[O-])ccc1NC(=O)NNC(=O)c1sccc1C,37%,35*,26*,-13%
O=C(COC(=O)c1ccccc1C(=O)N1CCN(c2ccc(F)cc2)CC1)NCc1ccccc1,25µM*,-3,-2,-1%
CCN(c1ccc(NC(=O)c2cccc(S(=O)(=O)N3CCN(C)CC3)c2)cc1)C(C)C,-15%,-10,1,8.9µM*
CCOc1nc(NCCO)nc(Nc2ccccc2F)n1,13%,48,17*,1%[57.1 µM]
CC(C)c1ccc(NC(=O)NCc2cccnc2)cc1,41%,40,12*,4%
CCN1CCN(C(=O)COCc2cc(-c3ccc4c(c3)OCO4)on2)CC1,11%,27,22*,3%
Cn1c(NCc2ccccc2O)nc2ccccc21,42%,37,38*,0%
Cc1sc(NC(=O)CCl)c(C(=O)c2ccccc2)c1C,u,-7,12*,7.9µM*
SMILES,FMDV inh,Shiga inhibitor,Cycloheximide cs,Sm TGR block
FC(F)(F)c1ccc(CSc2ccccn2)cc1,19%,53*,19*,-4%
CCOC(=O)c1ccc(N2C(=O)CC(N3CCC(C(N)=O)(N4CCCCC4)CC3)C2=O)cc1 (stereo not given),x,-1,-2,28µM*
Nc1cccc(CCc2ccncc2)c1,0%,-3,0,-2%
Cc1cc2nc(-c3ccc(SCC(=O)Nc4ccc(S(=O)(=O)N5CCCC5)cc4)nc3)[nH]c2cc1C,0%,81*,36*,2%
O=C(CSc1n[nH]c(-c2ccncc2)n1)c1ccccc1,x,21,-1,4%
CC(=O)c1ccc(NC(=O)CCCc2nc(-c3cccc(C)c3)no2)cc1,-17%,x,x,-3%
Cc1cccc(-n2ncc3c(N4CCCC4)ncnc32)c1,x,86*,32*,-1%
COc1cccc2c1cc1c(=O)n(CC(=O)O)nc(C)n12,-25%,x,x,0%
O=C(Oc1ccc(OC(=O)N2CCOCC2)cc1)c1ccccc1,-3%,14,12*,0%
O=C(CC(Sc1ccc(Br)cc1)C(=O)O)c1ccc(F)cc1 (stereo not given),-20%,-4,-4,0.63µM*
Clc1ccc(-c2nnc(N3CCCC3)nn2)cc1,61%,145*,34*,0%

# Compound activity as filed in PubChem BioAssay.
